From PubChem
Hits are enriched below; roughly 15% of the tested compounds scored in any of these assays.
VP16 counter: Gal4-VP16 reporter inhibition counter-screen; Drosophila S2 Gal4-VP16 UAS-luciferase, luminescence, 20 h; Potency, µM (series often up to 53.6 µM), inactives show at the top dose activity, negative = inhibition, actives largely listed as inhibitors; 310,000 compounds, 3.5% hits; AID 2546;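 note: Gal4-VP16 expression switched on by copper sulfate through the metallothionein promoter; nearly all actives have a fitted effect of over 50% in size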
DT40 TDP1 no CPT: qHTS for Inhibitors of human tyrosyl-DNA phosphodiesterase 1 (TDP1): qHTS in cells in absence of CPT. DT40 Tdp1-/- hTDP1 cells, no CPT, ATP luminescence, 48 h. AID 686978, 2013. 420,000 compounds, 15% hits. Potency, µM (series often up to 46.2 µM), for inactives: top-dose activity change, negative = growth inhibition, hits mostly inhibitors; note: nearly all actives have a fitted effect of over 55% in size
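Seeded 400 DT40-hTDP1 cells/well (vehicle DMSO, no 20 nM CPT); pinned compounds; ≥48 hr at 37 °C; CellTiter-Glo luminescence as viability measure.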
ALOX12 inh: blocks human arachidonate 12S-lipoxygenase; AID 1671190; P18054; purified 12hLO, xylenol orange hydroperoxide absorbance; Potency, µM (doses to about 108 µM), inactives show at the highest dose activity change, negative = inhibition, most hits filed as inhibitors; 580,000 compounds, 1.1% hits
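Purified human 12hLO (150 nM final) in 25 mM Hepes, 0.01% Triton X-100, pH 7.0 was preincubated 15 min at room temperature with compound. Then 40 uM arachidonic acid was added, 30 min. Hydroperoxide was read by Fe-XO absorbance ratio 573/405 nm.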
ELG1 DNA repair: inhibitors of ELG1-dependent DNA repair in HEK293T cells; HEK293T ELG1-luciferase reporter, luminescence, 16 h; DNA damage induced by 5-fluorouridine; Potency, µM (highest dose often 46.1 µM), for the others: at the highest dose activity change, negative = inhibition, hits mostly inhibitors; 330,000 compounds, 2.3% hits; AID 504467; note: nearly all actives have a fitted effect of over 55% in size
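Luminescence from the luciferase reporter, measured 30 min after ONE-Glo reagent at room temperature, was the read-out. Beforehand, 2,000 cells per well were exposed for 16 hr at 37 °C to 5-fluorouridine together with compound or vehicle.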
TDP1 cell CPT: DT40-hTDP1 cell growth loss with CPT | chicken DT40 Tdp1-/-;hTDP1 cells + 20 nM CPT, ATP luminescence, 48 h | Potency, µM (top dose mostly 46.2 µM), without a hit: at the top dose activity change, negative = growth inhibition, usual class: inhibitors | 420,000 compounds, 12% hits; note: nearly all actives have a fitted effect of over 55% in size
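Cell growth measured by CellTiter-Glo luminescence after a minimum 48 h, 37 C compound exposure with 20 nM CPT in Tdp1-knockout DT40 cells stably expressing hTDP1, seeded 400/well; qHTS titration format.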
RORg inh: inhibitors of mouse ROR gamma transcriptional activity; Drosophila S2 Gal4-RORgamma UAS-luciferase reporter, 20 h; Potency, µM (highest dose often 53.6 µM), for the others: at the top dose activity change, negative = inhibition, actives largely listed as inhibitors; 310,000 compounds, 5.4% hits; AID 2551; note: nearly all actives have a fitted effect of over 60% in size
Target sequence (P51450 whole entry, looked up, the tested form may be a part): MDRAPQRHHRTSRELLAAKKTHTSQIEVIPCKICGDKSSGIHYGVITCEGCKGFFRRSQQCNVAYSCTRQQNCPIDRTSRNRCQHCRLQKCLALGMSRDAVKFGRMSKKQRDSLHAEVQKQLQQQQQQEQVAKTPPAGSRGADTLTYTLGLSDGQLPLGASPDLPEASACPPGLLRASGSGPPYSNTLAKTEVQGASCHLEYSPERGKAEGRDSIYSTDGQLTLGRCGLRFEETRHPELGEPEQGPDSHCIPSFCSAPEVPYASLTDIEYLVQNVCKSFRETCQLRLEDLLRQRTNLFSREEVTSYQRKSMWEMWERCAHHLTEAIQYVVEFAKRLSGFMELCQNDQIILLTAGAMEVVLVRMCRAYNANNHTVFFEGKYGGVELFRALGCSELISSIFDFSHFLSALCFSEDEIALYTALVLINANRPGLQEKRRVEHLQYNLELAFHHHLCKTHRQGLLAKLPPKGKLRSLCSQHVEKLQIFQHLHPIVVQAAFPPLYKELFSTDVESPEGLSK
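A Gal4/UAS one-hybrid system in insect cells: metallothionein-promoter Gal4–ROR gamma fusion plus Photinus luciferase reporter. Copper sulfate 700 uM final, 20 hr ambient incubation, luminescent detection after 10 min with reagent.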
* marks the source's active call; other numbers are inactive results; [ ] = dose if it differs, or a comment. Calls come from the whole dose curve; as a rule, active = well fitted curve in the direction sought with a large enough effect; inconclusive = small, poorly fitted or top-dose-only effect, or another doubt; inactive = no such curve, though single readings can be large; an effect the other way counts as inactive or inconclusive. % is set by controls: 0 for no effect and ±100 for the full control effect; potency is the fitted concentration of half-maximal effect.

What do the screens show for `CC(=O)Nc1ccc(S(=O)(=O)N2CCN(Cc3cccc([N+](=O)[O-])c3)CC2)cc1`?
VP16 counter: 6.8%; DT40 TDP1 no CPT: 23.1µM*; ALOX12 inh: inconclusive; ELG1 DNA repair: inconclusive; TDP1 cell CPT: inconclusive; RORg inh: 9.2%

How did C=CC(COCc1ccccc1)N(Cc1ccc(OC)cc1)S(=O)(=O)c1ccccc1Br (stereo not drawn) do in these assays?
VP16 counter: -2.7%; DT40 TDP1 no CPT: inconclusive; ALOX12 inh: inactive; ELG1 DNA repair: -16.0%; TDP1 cell CPT: inconclusive; RORg inh: inconclusive

What do the screens show for `CCOc1cc(-c2ccc(C)cc2)nc2ccc(C(=O)N3CCCC3)cc12`?
ALOX12 inh: -0.2%

Results for COc1ccc(NC(=S)N2CCC(C(=O)c3ccc(OC)cc3)CC2)cc1 ?
VP16 counter: -3.7%; DT40 TDP1 no CPT: 16.4µM*; ALOX12 inh: -2.8%; ELG1 DNA repair: 23.1µM*; TDP1 cell CPT: inconclusive; RORg inh: -22.4%

Results for N#CCc1ccc(NS(=O)(=O)c2ccc(C3CCCCC3)cc2)cc1 ?
VP16 counter: inconclusive; DT40 TDP1 no CPT: 14.6µM*; ALOX12 inh: -16.8%; ELG1 DNA repair: -0.7%; TDP1 cell CPT: 23.1µM*; RORg inh: 29.7%

How did CCN(CC)Cc1c(O)ccc2c1O/C(=C\C=C\c1ccccc1)C2=O do in these assays?
VP16 counter: 4.7%; DT40 TDP1 no CPT: 18.4µM*; ALOX12 inh: inconclusive; ELG1 DNA repair: -16.5%; TDP1 cell CPT: inconclusive; RORg inh: 10.7%

How did CCCCN(CC)CCNC(=O)c1nn(-c2ccc(OC)cc2)c(=O)c2c1c1ccccc1n2C do in these assays?
VP16 counter: -1.2%; DT40 TDP1 no CPT: inconclusive; ALOX12 inh: -24.8%; ELG1 DNA repair: inconclusive; TDP1 cell CPT: inconclusive; RORg inh: 2.6%

How did CCCCN(C)CCNC(=O)c1cc2c(-c3ccccc3F)nn(C)c2s1 do in these assays?
VP16 counter: -7.6%; DT40 TDP1 no CPT: inconclusive; ALOX12 inh: 19.8%; ELG1 DNA repair: inconclusive; TDP1 cell CPT: -11.8%; RORg inh: -13.3%

How did COc1ccc(NC(=O)c2ccccc2NS(=O)(=O)c2ccc3c(c2)OCCCO3)cc1 do in these assays?
ALOX12 inh: 34.8%

How did CCOc1ccc2nc(NC(=O)c3nn(Cc4ccccc4)c(=O)c4ccccc34)sc2c1 do in these assays?
ALOX12 inh: 8.5%

Results for O=C(COc1ccc2c(-c3ccccc3)cc(=O)oc2c1)NCCCn1ccnc1 ?
VP16 counter: -3.2%; DT40 TDP1 no CPT: inconclusive; ALOX12 inh: 17.3%; ELG1 DNA repair: inconclusive; TDP1 cell CPT: 18.4µM*; RORg inh: 28.6%

How did CCn1c2c(c(=O)n1Cc1ccccc1)CCN(C(=O)c1cn[nH]c1)C2 do in these assays?
ALOX12 inh: 58.6%[176 µM]

How did COc1ccc(NC(=O)[C@@H]2C[C@@H](c3ccc(F)cc3)N([S+](=O)([O-])c3ccccc3)C2)c(C)c1 do in these assays?
ALOX12 inh: -27.6%

Results for CCOC(=O)N1CCN(C(=O)C2CCCN(S(=O)(=O)c3ccc(OCC)cc3)C2)CC1 (stereo not drawn) ?
VP16 counter: -7.9%; DT40 TDP1 no CPT: 16.4µM*; ALOX12 inh: 0.0%; ELG1 DNA repair: inconclusive; TDP1 cell CPT: inconclusive; RORg inh: 14.8%

What do the screens show for `C(=N\Nc1nc(-c2ccccc2)cs1)/c1cccnc1`?
VP16 counter: -4.6%[0.365 µM]; DT40 TDP1 no CPT: inconclusive; ALOX12 inh: inconclusive; ELG1 DNA repair: inconclusive; TDP1 cell CPT: 12.6µM*; RORg inh: 9.3%

Results for C=CCC[C@@H](Cc1ccc(F)cc1)C(=O)OC[C@@H](Cc1c[nH]c2ccccc12)NC(=O)[C@@H](CC=C)CC(=O)N(CCO)Cc1ccccc1 ?
DT40 TDP1 no CPT: 23.1µM*; ALOX12 inh: -12.2%; ELG1 DNA repair: inconclusive; TDP1 cell CPT: inconclusive

How did O=C(Nc1cccc(C(=O)NC2CCCC2)c1)c1ccccc1 do in these assays?
VP16 counter: 0.3%; DT40 TDP1 no CPT: inconclusive; ALOX12 inh: 143.1%; ELG1 DNA repair: -1.8%; TDP1 cell CPT: inconclusive; RORg inh: -17.1%

What do the screens show for `CCOC(=O)N1CCN(Cc2cc(Cl)c3cccnc3c2O)CC1`?
VP16 counter: 0.0891µM*; DT40 TDP1 no CPT: 0.461µM*; ALOX12 inh: inconclusive; ELG1 DNA repair: 3.66µM*; TDP1 cell CPT: 0.82µM*; RORg inh: 0.126µM*

Results for O=C(/C=C/c1cccc(F)c1)N(c1ccccn1)C1CCCCC1 ?
VP16 counter: 3.0%; DT40 TDP1 no CPT: inconclusive; ALOX12 inh: -11.3%; ELG1 DNA repair: -12.9%; TDP1 cell CPT: 13µM*; RORg inh: 41.7%

How did C[S+](=O)([O-])CCn1ncc2cc(OCc3cccc(-c4cccc(O)c4)c3)ccc21 do in these assays?
ALOX12 inh: -12.6%[176 µM]

How did CCc1ccc2c(c1)-c1ccccc1S(=O)(=O)N2CC(=O)NCc1ccncc1 do in these assays?
ALOX12 inh: 4.3%

How did CC(Sc1ccc(Br)cc1)C(=O)O (stereo not drawn) do in these assays?
ALOX12 inh: -5.2%

How did O=C(CNC(=O)c1ccccc1Cl)N/N=C/c1ccc([N+](=O)[O-])s1 do in these assays?
VP16 counter: inconclusive; DT40 TDP1 no CPT: 20.6µM*; ALOX12 inh: -1.0%; ELG1 DNA repair: inconclusive; TDP1 cell CPT: 20.6µM*; RORg inh: 17.8µM*

Results for CCN1C(=O)[C@H]2[C@@H](c3ccc(C(F)(F)F)cc3)N[C@]3(CCCN(Cc4ccccc4)C3=O)[C@H]2C1=O ?
DT40 TDP1 no CPT: 16.4µM*; ALOX12 inh: -23.9%; TDP1 cell CPT: 20.6µM*

Results for O=C1CC(c2noc(Cc3ccc(F)cc3)n2)CN1c1ccc(F)c(Cl)c1 (stereo not drawn) ?
ALOX12 inh: 65.0%

What do the screens show for `O=C(O)CSc1nc2ccccc2nc1N1CCCCC1`?
DT40 TDP1 no CPT: 7.2%; ALOX12 inh: -24.7%; TDP1 cell CPT: 2.5%

How did COc1ccc(-c2noc(N3CCC(C(=O)Nc4ccc(OC)c(OC)c4)CC3)n2)cc1 do in these assays?
VP16 counter: -10.1%; DT40 TDP1 no CPT: -13.4%; ALOX12 inh: 2.6%[57.4 µM]; ELG1 DNA repair: 10.6%; TDP1 cell CPT: -2.2%; RORg inh: -30.4%

How did O=C(N/N=C\c1ccccn1)C1COc2cc3ccccc3cc2O1 (stereo not drawn) do in these assays?
VP16 counter: inconclusive; DT40 TDP1 no CPT: inconclusive; ALOX12 inh: 17.0%; ELG1 DNA repair: 12.1%; TDP1 cell CPT: inconclusive; RORg inh: 4.47µM*

What do the screens show for `Cc1c(C(=O)N2CCCCC2)c(S(=O)(=O)NCc2ccccc2Cl)c(C)n1C`?
VP16 counter: -6.0%; DT40 TDP1 no CPT: inconclusive; ALOX12 inh: -28.9%; ELG1 DNA repair: -3.0%; TDP1 cell CPT: 23.1µM*; RORg inh: 0.9%
